# ± gives the standard deviation of the averaged measurements.
# Assays:
# Assay in all cases: promoter activity interaction Z-score (Lux/OD deviation from empty-vector control); higher = stronger promoter induction by the compound
# [1] = test system: E. coli BW25113 ompFp lux reporter; details: 157.2 µg/ml
# Procedure, shortened: (§1)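 E. coli BW25113 (wild type or marA, soxS or rob deletion) carrying low-copy luxCDABE promoter reporters grew in 40 µl LB Lennox in 384-well plates at 37°C. Each compound was tested at four 1:2 dilutions in biological duplicates. OD600 and luminescence were read every 30 min for 12 h. Areas were taken over 0–8 h (wild type) or 1–9 h (mutants), and wells below 10% of median growth area were removed. The score is the Z-transformed residual of growth-normalised luminescence fitted against the empty-vector control.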
# [2] = test system: E. coli BW25113 robp lux reporter
# Procedure, shortened: as §1
# [3] = test system: E. coli BW25113 soxSp lux reporter
# Procedure, shortened: as §1
# [4] = test system: E. coli BW25113 tolCp lux reporter
# Procedure, shortened: as §1
# [5] = 19.7 µg/ml, genetic background: wild type
# [6] = 19.7 µg/ml, genetic background: ΔmarA
# [7] = 19.7 µg/ml, genetic background: Δrob
# [8] = 19.7 µg/ml, genetic background: ΔsoxS
# [9] = 39.3 µg/ml, genetic background: wild type
# [10] = 39.3 µg/ml, genetic background: ΔmarA
# [11] = 39.3 µg/ml, genetic background: Δrob
# [12] = 39.3 µg/ml, genetic background: ΔsoxS
# [13] = 78.6 µg/ml, genetic background: wild type
# [14] = 78.6 µg/ml, genetic background: ΔmarA
# [15] = 78.6 µg/ml, genetic background: Δrob
# [16] = 78.6 µg/ml, genetic background: ΔsoxS
# [17] = 157.2 µg/ml, genetic background: wild type
# [18] = 157.2 µg/ml, genetic background: ΔmarA
# [19] = 157.2 µg/ml, genetic background: Δrob
# [20] = 157.2 µg/ml, genetic background: ΔsoxS
smiles,measurement,setting,value
CC(=O)[C@H]1CC[C@H]2[C@@H]3CCC4=CC(=O)CC[C@]4(C)[C@H]3CC[C@]12C [Progesterone],promoter activity interaction Z-score,[1]; genetic background: wild type,-0.672 ± 0.32
same,promoter activity interaction Z-score,[1]; genetic background: ΔmarA,-0.651 ± 0.19
same,promoter activity interaction Z-score,[1]; genetic background: Δrob,-1.43 ± 0.17
same,promoter activity interaction Z-score,[1]; genetic background: ΔsoxS,-1.51 ± 0.4
same,promoter activity interaction Z-score,[2]; [5],0.215 ± 0.46
same,promoter activity interaction Z-score,[2]; [6],-0.134 ± 0.11
same,promoter activity interaction Z-score,[2]; [7],0.137 ± 0.78
same,promoter activity interaction Z-score,[2]; [8],0.0784 ± 0.35
same,promoter activity interaction Z-score,[2]; [9],-0.384 ± 0.091
same,promoter activity interaction Z-score,[2]; [10],-0.498 ± 0.18
same,promoter activity interaction Z-score,[2]; [11],-0.00268 ± 0.38
same,promoter activity interaction Z-score,[2]; [12],-0.408 ± 1.2
same,promoter activity interaction Z-score,[2]; [13],0.0849 ± 0.14
same,promoter activity interaction Z-score,[2]; [14],-0.366 ± 0.29
same,promoter activity interaction Z-score,[2]; [15],-0.234 ± 0.65
same,promoter activity interaction Z-score,[2]; [16],-0.171 ± 0.34
same,promoter activity interaction Z-score,[2]; [17],-0.26 ± 0.16
same,promoter activity interaction Z-score,[2]; [18],-0.185 ± 0.13
same,promoter activity interaction Z-score,[2]; [19],-0.798 ± 0.68
same,promoter activity interaction Z-score,[2]; [20],-1.05 ± 0.11
same,promoter activity interaction Z-score,[3]; [5],-0.199 ± 0.29
same,promoter activity interaction Z-score,[3]; [6],-0.22 ± 0.01
same,promoter activity interaction Z-score,[3]; [7],0.0249 ± 0.041
same,promoter activity interaction Z-score,[3]; [8],-0.00845 ± 0.063
same,promoter activity interaction Z-score,[3]; [9],-0.25 ± 0.099
same,promoter activity interaction Z-score,[3]; [10],-0.192 ± 0.018
same,promoter activity interaction Z-score,[3]; [11],-0.155 ± 0.04
same,promoter activity interaction Z-score,[3]; [12],-0.315 ± 0.23
same,promoter activity interaction Z-score,[3]; [13],-0.226 ± 0.1
same,promoter activity interaction Z-score,[3]; [14],-0.147 ± 0.072
same,promoter activity interaction Z-score,[3]; [15],-0.0586 ± 0.098
same,promoter activity interaction Z-score,[3]; [16],-0.236 ± 0.25
same,promoter activity interaction Z-score,[3]; [17],-0.226 ± 0.079
same,promoter activity interaction Z-score,[3]; [18],-0.186 ± 0.028
same,promoter activity interaction Z-score,[3]; [19],-0.48 ± 0.037
same,promoter activity interaction Z-score,[3]; [20],-0.776 ± 0.47
same,promoter activity interaction Z-score,[4]; [5],-0.462 ± 1.4
same,promoter activity interaction Z-score,[4]; [6],0.741 ± 0.62
same,promoter activity interaction Z-score,[4]; [7],-0.127 ± 0.85
same,promoter activity interaction Z-score,[4]; [8],-0.377 ± 0.42
same,promoter activity interaction Z-score,[4]; [9],0.606 ± 1
same,promoter activity interaction Z-score,[4]; [10],0.0914 ± 0.43
same,promoter activity interaction Z-score,[4]; [11],0.494 ± 1
same,promoter activity interaction Z-score,[4]; [12],-1.65 ± 1.1
same,promoter activity interaction Z-score,[4]; [13],-0.308 ± 0.37
same,promoter activity interaction Z-score,[4]; [14],0.451 ± 1.3
same,promoter activity interaction Z-score,[4]; [15],0.161 ± 0.71
same,promoter activity interaction Z-score,[4]; [16],0.0688 ± 1.3
same,promoter activity interaction Z-score,[4]; [17],-0.227 ± 0.23
same,promoter activity interaction Z-score,[4]; [18],0.167 ± 0.12
same,promoter activity interaction Z-score,[4]; [19],-0.116 ± 0.74
same,promoter activity interaction Z-score,[4]; [20],0.764 ± 1

# — the supplement of paper PMC12282887
